# Laboratory results as given in publication PMC5700166.
# Assays:
# [1] = molecular target: T1, GST-Nv-NF-kB (Ser allele) (Nematostella vectensis, UniProt A7UNT2 2-411); test: protein-binding microarray (PBM); PBM: ~300 nM protein, 6 mM HEPES pH 7.8, 80 mM KCl, 0.5 mM EDTA, 0.5 mM EGTA, 6% glycerol, 35 ng/ul poly-dIdC, 1% milk, 1 h, room temperature; Ap Aiptasia and Nv Nematostella (sea anemones) / Co Capsaspora / Aq Amphimedon (sponge) / Dm Drosophila / Hu human; RHD is the Rel homology domain; high values mean tight binding; details: dsDNA, one strand shown
# T1 sequence: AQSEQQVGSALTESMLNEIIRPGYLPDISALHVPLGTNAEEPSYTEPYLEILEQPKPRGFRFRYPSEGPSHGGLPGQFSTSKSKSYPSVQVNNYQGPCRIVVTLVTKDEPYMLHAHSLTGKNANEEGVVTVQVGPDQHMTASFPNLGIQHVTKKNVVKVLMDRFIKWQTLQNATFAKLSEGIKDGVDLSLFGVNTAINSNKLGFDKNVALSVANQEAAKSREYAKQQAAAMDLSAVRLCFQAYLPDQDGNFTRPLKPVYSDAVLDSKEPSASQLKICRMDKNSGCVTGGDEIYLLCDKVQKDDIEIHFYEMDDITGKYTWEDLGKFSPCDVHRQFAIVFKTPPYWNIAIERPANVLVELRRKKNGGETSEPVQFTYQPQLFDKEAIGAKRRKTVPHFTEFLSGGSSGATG
# GST-Hu-p50 = GST-Hu-p50 (Homo sapiens, UniProt P19838 7-356); test: as above; details: dsDNA, one strand shown
# Chain of GST-Hu-p50 (P19838 7-356): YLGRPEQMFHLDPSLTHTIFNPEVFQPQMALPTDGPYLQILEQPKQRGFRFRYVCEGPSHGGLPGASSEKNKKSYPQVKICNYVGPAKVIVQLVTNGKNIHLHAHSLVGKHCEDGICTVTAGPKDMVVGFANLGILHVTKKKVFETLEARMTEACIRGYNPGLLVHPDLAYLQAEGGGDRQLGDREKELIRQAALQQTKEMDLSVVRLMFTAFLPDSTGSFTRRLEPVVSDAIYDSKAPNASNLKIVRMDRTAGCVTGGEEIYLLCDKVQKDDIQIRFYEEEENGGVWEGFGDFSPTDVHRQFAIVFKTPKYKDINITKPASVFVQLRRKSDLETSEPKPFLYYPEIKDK
sequence,measurement,setting,value
CCGATTAACATCAAAAAGGGAAATGATGTTAATCGGGTCTTGATTCGCTTGACGCTGCTG,binding signal,[1],6.22 z-score
same,binding signal,GST-Hu-p50,3.72 z-score
CCGATTAACATCACACATTTCCCTGATGTTAATCGGGTCTTGATTCGCTTGACGCTGCTG,binding signal,[1],4.87 z-score
same,binding signal,GST-Hu-p50,3.2 z-score
CCGATTAACATCACGGAACTCCCTGATGTTAATCGGGTCTTGATTCGCTTGACGCTGCTG,binding signal,[1],3.15 z-score
same,binding signal,GST-Hu-p50,3.05 z-score
CCGATTAACATCAAATTTCCCGCTGATGTTAATCGGGTCTTGATTCGCTTGACGCTGCTG,binding signal,[1],4.85 z-score
same,binding signal,GST-Hu-p50,3.98 z-score
CCGATTAACATCACTTTTTCCCATGATGTTAATCGGGTCTTGATTCGCTTGACGCTGCTG,binding signal,[1],4.35 z-score
same,binding signal,GST-Hu-p50,3.04 z-score
CCGATTAACATCACTGGGATTTCTGATGTTAATCGGGTCTTGATTCGCTTGACGCTGCTG,binding signal,[1],1.8 z-score
same,binding signal,GST-Hu-p50,2.5 z-score
CCGATTAACATCACGTTATTCCCTGATGTTAATCGGGTCTTGATTCGCTTGACGCTGCTG,binding signal,[1],3.53 z-score
same,binding signal,GST-Hu-p50,1.05 z-score
CCGATTAACATCAGGCAATTCCCTGATGTTAATCGGGTCTTGATTCGCTTGACGCTGCTG,binding signal,[1],3.97 z-score
same,binding signal,GST-Hu-p50,3.86 z-score
CCGATTAACATCAAGGGGGTGACTGATGTTAATCGGGTCTTGATTCGCTTGACGCTGCTG,binding signal,[1],3.83 z-score
same,binding signal,GST-Hu-p50,3.9 z-score
CCGATTAACATCAGGGGAGTTAATGATGTTAATCGGGTCTTGATTCGCTTGACGCTGCTG,binding signal,[1],4.74 z-score
same,binding signal,GST-Hu-p50,3.74 z-score
CCGATTAACATCAAAATTCCACCTGATGTTAATCGGGTCTTGATTCGCTTGACGCTGCTG,binding signal,[1],3.38 z-score
same,binding signal,GST-Hu-p50,3.61 z-score
CCGATTAACATCACGGGAACCCCTGATGTTAATCGGGTCTTGATTCGCTTGACGCTGCTG,binding signal,[1],2.26 z-score
same,binding signal,GST-Hu-p50,3.43 z-score
CCGATTAACATCAACATCCCCCCTGATGTTAATCGGGTCTTGATTCGCTTGACGCTGCTG,binding signal,[1],5.5 z-score
same,binding signal,GST-Hu-p50,4.91 z-score
CCGATTAACATCACCCTTGCAGGTGATGTTAATCGGGTCTTGATTCGCTTGACGCTGCTG,binding signal,[1],1.12 z-score
same,binding signal,GST-Hu-p50,2.18 z-score
CCGATTAACATCAGAACTTCCCATGATGTTAATCGGGTCTTGATTCGCTTGACGCTGCTG,binding signal,[1],2.2 z-score
same,binding signal,GST-Hu-p50,1.47 z-score
CCGATTAACATCATTAGGGTATTTGATGTTAATCGGGTCTTGATTCGCTTGACGCTGCTG,binding signal,[1],4.26 z-score
same,binding signal,GST-Hu-p50,4.5 z-score
CCGATTAACATCAGGGACTTACCTGATGTTAATCGGGTCTTGATTCGCTTGACGCTGCTG,binding signal,[1],5.49 z-score
same,binding signal,GST-Hu-p50,4.61 z-score
CCGATTAACATCACTAATTTCCCTGATGTTAATCGGGTCTTGATTCGCTTGACGCTGCTG,binding signal,[1],6.51 z-score
same,binding signal,GST-Hu-p50,3.94 z-score
CCGATTAACATCAAAATTCCCAATGATGTTAATCGGGTCTTGATTCGCTTGACGCTGCTG,binding signal,[1],4.95 z-score
same,binding signal,GST-Hu-p50,4.21 z-score
CCGATTAACATCAGAATAACCCCTGATGTTAATCGGGTCTTGATTCGCTTGACGCTGCTG,binding signal,[1],3.11 z-score
same,binding signal,GST-Hu-p50,4.22 z-score
CCGATTAACATCAGTAACTCCCTTGATGTTAATCGGGTCTTGATTCGCTTGACGCTGCTG,binding signal,[1],2.17 z-score
same,binding signal,GST-Hu-p50,2.5 z-score
CCGATTAACATCAGGAATATACCTGATGTTAATCGGGTCTTGATTCGCTTGACGCTGCTG,binding signal,[1],1.48 z-score
same,binding signal,GST-Hu-p50,1.06 z-score
CCGATTAACATCAATGCACCCCCTGATGTTAATCGGGTCTTGATTCGCTTGACGCTGCTG,binding signal,[1],4.37 z-score
same,binding signal,GST-Hu-p50,4.12 z-score
CCGATTAACATCAAGGCATTCCCTGATGTTAATCGGGTCTTGATTCGCTTGACGCTGCTG,binding signal,[1],2.11 z-score
same,binding signal,GST-Hu-p50,1.31 z-score
CCGATTAACATCAGGAAAACCCATGATGTTAATCGGGTCTTGATTCGCTTGACGCTGCTG,binding signal,[1],1.48 z-score
same,binding signal,GST-Hu-p50,2.32 z-score
CCGATTAACATCACGCAATTCCCTGATGTTAATCGGGTCTTGATTCGCTTGACGCTGCTG,binding signal,[1],4.54 z-score
same,binding signal,GST-Hu-p50,2.87 z-score
CCGATTAACATCAAGGAATTTCCTGATGTTAATCGGGTCTTGATTCGCTTGACGCTGCTG,binding signal,[1],1.22 z-score
same,binding signal,GST-Hu-p50,1.48 z-score
CCGATTAACATCACTTTCCCAAATGATGTTAATCGGGTCTTGATTCGCTTGACGCTGCTG,binding signal,[1],3.07 z-score
same,binding signal,GST-Hu-p50,1.67 z-score
CCGATTAACATCAGGGAAAGGTATGATGTTAATCGGGTCTTGATTCGCTTGACGCTGCTG,binding signal,[1],3.34 z-score
same,binding signal,GST-Hu-p50,2.11 z-score
CCGATTAACATCAGGACACTCCCTGATGTTAATCGGGTCTTGATTCGCTTGACGCTGCTG,binding signal,[1],1.43 z-score
same,binding signal,GST-Hu-p50,1.94 z-score
CCGATTAACATCAGGGATCCCCATGATGTTAATCGGGTCTTGATTCGCTTGACGCTGCTG,binding signal,[1],5.06 z-score
same,binding signal,GST-Hu-p50,4.35 z-score
CCGATTAACATCAAAAACACCCCTGATGTTAATCGGGTCTTGATTCGCTTGACGCTGCTG,binding signal,[1],3.89 z-score
same,binding signal,GST-Hu-p50,4.99 z-score
CCGATTAACATCAGGGGGGGTCATGATGTTAATCGGGTCTTGATTCGCTTGACGCTGCTG,binding signal,[1],1.92 z-score
same,binding signal,GST-Hu-p50,3.32 z-score
CCGATTAACATCAGGAAGACCCCTGATGTTAATCGGGTCTTGATTCGCTTGACGCTGCTG,binding signal,[1],1.11 z-score
same,binding signal,GST-Hu-p50,3.37 z-score
CCGATTAACATCAATCGGGAAATTGATGTTAATCGGGTCTTGATTCGCTTGACGCTGCTG,binding signal,[1],3.66 z-score
same,binding signal,GST-Hu-p50,2.28 z-score
CCGATTAACATCACGGGTTTTTCTGATGTTAATCGGGTCTTGATTCGCTTGACGCTGCTG,binding signal,[1],3.59 z-score
same,binding signal,GST-Hu-p50,3.63 z-score
CCGATTAACATCAGGGTAAAACCTGATGTTAATCGGGTCTTGATTCGCTTGACGCTGCTG,binding signal,[1],3.53 z-score
same,binding signal,GST-Hu-p50,2.56 z-score
CCGATTAACATCAGGCTTCCCCCTGATGTTAATCGGGTCTTGATTCGCTTGACGCTGCTG,binding signal,[1],6.08 z-score
same,binding signal,GST-Hu-p50,5.25 z-score
CCGATTAACATCAGGTTTTCCCATGATGTTAATCGGGTCTTGATTCGCTTGACGCTGCTG,binding signal,[1],5.41 z-score
same,binding signal,GST-Hu-p50,3.27 z-score
CCGATTAACATCAGCACCCCCCCTGATGTTAATCGGGTCTTGATTCGCTTGACGCTGCTG,binding signal,[1],3.4 z-score
same,binding signal,GST-Hu-p50,4.3 z-score
CCGATTAACATCAGGAATACCCCTGATGTTAATCGGGTCTTGATTCGCTTGACGCTGCTG,binding signal,[1],4.15 z-score
same,binding signal,GST-Hu-p50,5.04 z-score
CCGATTAACATCAGGACTCTCCCTGATGTTAATCGGGTCTTGATTCGCTTGACGCTGCTG,binding signal,[1],2.28 z-score
same,binding signal,GST-Hu-p50,3.64 z-score
CCGATTAACATCACGGGAATCCCTGATGTTAATCGGGTCTTGATTCGCTTGACGCTGCTG,binding signal,[1],4.38 z-score
same,binding signal,GST-Hu-p50,3.99 z-score
CCGATTAACATCAATGGGAAAATTGATGTTAATCGGGTCTTGATTCGCTTGACGCTGCTG,binding signal,[1],5.32 z-score
same,binding signal,GST-Hu-p50,3.49 z-score
CCGATTAACATCACGGTTTTTCCTGATGTTAATCGGGTCTTGATTCGCTTGACGCTGCTG,binding signal,[1],1.21 z-score
same,binding signal,GST-Hu-p50,1.62 z-score
CCGATTAACATCAGTCCCTAAGCTGATGTTAATCGGGTCTTGATTCGCTTGACGCTGCTG,binding signal,[1],1.05 z-score
same,binding signal,GST-Hu-p50,2.51 z-score
CCGATTAACATCAAAATTCCCGGTGATGTTAATCGGGTCTTGATTCGCTTGACGCTGCTG,binding signal,[1],6.06 z-score
same,binding signal,GST-Hu-p50,4.89 z-score
